Measured values from PubChem BioAssay (NCI).
This is part of a sample that, as a whole, favours compounds with a hit. Of some 83,000 tested, about 20% had one in any assay.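 Results are percent growth after 48 hours of single-concentration exposure. 100 means growth as in untreated cells, lower positive values show inhibition; negative values down to -100 show cell death.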 Unmarked numbers belong to inactive results. Activity calls are given as the source filed them. Rule for the calls: active = growth percent below 10; inactive = the rest.

How the values were obtained:
Assay in all cases: NCI-60 one-dose screen, 48 h (100 = growth as untreated, 0 = no growth, -100 = all killed)
Conditions in all cases: 10 µM unless noted
BT-549 breast = test system: BT-549 breast
MDA-MB-435 melanoma = test system: MDA-MB-435 melanoma
SW-620 colon = test system: SW-620 colon
MCF7 breast = test system: MCF7 breast
HCT-116 colon = test system: HCT-116 colon
HCC-2998 colon = test system: HCC-2998 colon
KM12 colon = test system: KM12 colon

| SMILES | growth (BT-549 breast) | growth (MDA-MB-435 melanoma) | growth (SW-620 colon) | growth (MCF7 breast) | growth (HCT-116 colon) | growth (HCC-2998 colon) | growth (KM12 colon) |
| --- | --- | --- | --- | --- | --- | --- | --- |
| COc1ccc(-c2nn3c(-c4ccccc4F)nnc3s2)cc1 | 50.9% | -4.46% (active) | 34.4% | 36.8% | 42% | 70% | 31.8% |
| Cc1cc(=O)oc2cc(OCCCOc3ccc(/C=C/C(=O)Nc4ccc(Cl)cc4)cc3)ccc12 | 64.4% | 61.1% | 27.2% | 35.1% | 64.8% | 69.6% | – |
| COc1cc(/C=C/C(=O)c2ccc(Cl)cc2)ccc1Oc1nc(NCCO)nc(N2CCOCC2)n1 | 100% | 109% | 72.4% | 67% | 93.1% | 100% | 106% |
| Cn1c(SCC(=O)Nc2ccc(-c3nc4ccc([N+](=O)[O-])cc4[nH]3)cc2)nc2ccccc2c1=O | 27.8% | 93.4% | 87.3% | 45.3% | 70.9% | 84.6% | 65.5% |
| O=C(CCN1C(=O)/C(=C/c2ccccc2F)SC1=S)N1CCOCC1 | 108% | 80.8% | 58.8% | 30.1% | 81.9% | 115% | 80.8% |
| O=c1/c(=C\c2ccc(-c3ccccc3)o2)sc2nc(-c3ccccc3)nn12 | 119% | 101% | 104% | 99.1% | 103% | 113% | – |
| CCOc1ccc([C@H]2C(C(=O)c3ccc(Cl)cc3)C3(N[C@@H]2c2ccccc2)C(=O)Nc2ccc(Br)cc23)cc1 (some centres not stated) | 71.9% | 28.5% | 24.6% | 9.08% (active) | 4.78% (active) | 0.672% (active) | -10.8% (active) |
| N[C@@H](Cc1cn(-c2c3ccccc3nc3ccccc23)nn1)C(=O)O | 117% | 104% | 105% | 73.9% | 106% | 117% | – |
| N#Cc1nc(-c2ccccc2)oc1S(=O)(=O)N1CCN(CCc2ccccn2)CC1 | 107% | 22.9% | -24.2% (active) | 28% | 11.9% | 114% | 84.1% |
| CC(=O)c1ccc(Nc2nc(SC(C)C)nc(-c3ccccc3)c2C#N)cc1 | 118% | 102% | 98.6% | 90.6% | 97.5% | 123% | – |
| C=C1CC[C@H]2[C@@](C)(CCC3OC(c4ccc(OCc5cn(C6CC(OC(C)=O)C(OC(C)=O)C(COC(C)=O)O6)nn5)cc4)OC[C@]32C)[C@@H]1/C=C/C1=CCOC1=O (some centres not stated) | 61.2% | 85.4% | 96.1% | 44.4% | 48.3% | 100% | 86.3% |
| CN(C)CCCNc1c2ccccc2nc2c1oc1ccc(Cl)cc12 | 57.9% | 33.5% | 9.93% (active) | -25.7% (active) | 22.5% | -43.7% (active) | 25.5% |
| CC(C)NC(=O)c1cc(-c2ccc(NC(=O)Nc3ccc(N4CCOCC4)c(C(F)(F)F)c3)cc2)nc2cccnc12 | 66.7% | 67.9% | 79.7% | 37.2% | 63.9% | 106% | – |
| c1ccc(CNc2ncnc3ccc(-c4cnc5[nH]ncc5c4)cc23)cc1 | 62.2% | 86.9% | 72.9% | 30.3% | 80.1% | 83.6% | 84.9% |
| CCCC(=O)NC(c1ccc2c(c1)OC(F)(F)O2)c1cc(C)c2cccnc2c1O (configuration not stated) | 37.9% | 22.9% | 30.3% | 24.1% | 26.2% | 53.3% | 21.4% |
| COc1cccc(OC)c1-c1nnn(C)c1C(=S)N1CCN(c2ccc([N+](=O)[O-])cc2Cl)CC1 | 91.7% | 102% | 101% | 85.7% | 88.2% | 96.7% | 108% |
| CC(=O)Nc1cc(F)cc(-c2ccc3[nH]cc(-c4ccccc4)c3n2)c1 | 73.1% | 9.43% (active) | -56.2% (active) | 1.97% (active) | 11.9% | -19% (active) | -41% (active) |
| Nc1c(C(=O)Nc2ccc(Cl)cc2)sc2nc(-c3cnccn3)cc(-c3cccs3)c12 | 65.3% | 77.5% | 66.3% | 55.3% | 41.6% | 104% | 80.2% |

| SMILES | growth (BT-549 breast) | growth (MDA-MB-435 melanoma) | growth (SW-620 colon) | growth (MCF7 breast) | growth (HCT-116 colon) | growth (HCC-2998 colon) | growth (KM12 colon) |
| --- | --- | --- | --- | --- | --- | --- | --- |
| CS(=O)(=O)c1ccc(-c2nc3ccccn3c2C=Nc2ccc(Cl)cc2)cc1 | 74.3% | 56.7% | 63% | 87.7% | 52.1% | 95.8% | – |
| Nc1cc(-c2c[nH]c3ccc(F)cc23)nc2cc(-c3c[nH]c4ccc(F)cc34)nn12 | 103% | 64.2% | 4.64% (active) | 37% | 31.9% | 72.5% | 40.6% |
| N#Cc1c(-c2ccc(Cl)cc2)nc2c(-c3ccccc3)c(Nc3ccccc3)nn2c1N | 94.4% | 58.7% | 40.6% | 47.9% | 20.7% | 90.7% | 60% |
| N[C@@H](Cc1cn(-c2ccnc3ccccc23)nn1)C(=O)O | 118% | 106% | 104% | 101% | 104% | 104% | – |
| O=C1NC(=C(Cl)Cl)/C(=N/S(=O)(=O)N2CCCCC2CC2(C(F)(F)F)N=N2)N1 (configuration not stated) | 68% | 41.6% | -82.2% (active) | 9.63% (active) | -28.8% (active) | 5.46% (active) | 9.36% (active) |
| Cn1ccnc1C(=O)/C=C/c1ccc(NC(=O)Nc2ccc(Cl)cc2)cc1 | 63.6% | 75% | 71% | 38.1% | 25% | 90.2% | 49.6% |
| COc1ccc(-c2nc3ccc(-c4nnc(SCC(=O)Nc5ccc(C(=O)/C=C/c6ccc(Cl)cc6)cc5)o4)cc3[nH]2)cc1OC | 106% | 106% | 105% | 75.9% | 101% | 124% | 104% |
| c1ccc2c(NCCCn3ccnc3)c3oc4ccccc4c3nc2c1 | 21.6% | 3.7% (active) | -16.9% (active) | -11.4% (active) | 6.12% (active) | 0.465% (active) | 7.47% (active) |
| COc1cc2cc(Oc3ccc(NC(=O)c4cccc(C(F)(F)F)c4)cc3)c(C)nc2cc1OCCN1CCCCC1 | 98.7% | -86.6% (active) | -71.7% (active) | 12.7% | 0.649% (active) | -17.7% (active) | – |
| Cc1nc2cnc(N)c(C#Cc3cncc(C(=O)Nc4ccc(Cl)c(C(F)(F)F)c4)c3)c2nc1C | 86.7% | 41% | -18.9% (active) | -67.5% (active) | 15.4% | 60.4% | 3.01% (active) |
| O=C1Nc2ccccc2Oc2ccc(S(=O)(=O)CC3CO3)cc21 (configuration not stated) | 25% | 46.3% | 17.9% | 18.1% | 46.3% | 71.9% | – |
| Clc1ccc2oc3c(OCCCn4ccnc4)c4ccccc4nc3c2c1 | 95.7% | 64.6% | 36.1% | 63.2% | 28.9% | 72.1% | 55.8% |
| CNC(=O)c1cc(-c2ccc(NC(=O)Nc3ccc(N4CCN(C)CC4)c(C(F)(F)F)c3)cc2)nc2cccnc12 | -81.4% (active) | -93% (active) | -81.2% (active) | -100% (active) | -98.4% (active) | -94.9% (active) | – |
| Cc1ccccc1NC(=O)/C=C/c1ccc(OCCOc2ccc3c(C)cc(=O)oc3c2)cc1 | 87.8% | 90.4% | 98.6% | 85.7% | 97.7% | 114% | – |
| O=C1c2c(c3c4cc(Br)ccc4[nH]c3c3ccc4ccccc4c23)C(=O)N1CCO | 105% | 94.8% | 75.9% | 34.3% | 84.2% | 103% | – |
| COc1cccc(-c2nn(-c3ccccc3)cc2-c2ccnc(N3CCN(C(=O)c4ccccc4)CC3)c2)c1 | 91.4% | 17% | 72.1% | 85.5% | 73.3% | 113% | – |
| C=CCSc1ccc2c(c1)C(N1CCNCC1)=Nc1ccccc1O2 | 106% [8.25 µM] | 68% [8.25 µM] | 73.4% [8.25 µM] | 59.2% [8.25 µM] | 55.1% [8.25 µM] | -14.8% [8.25 µM] (active) | – |
| CC(C)(C)OC(=O)N1C(=O)c2c(c3c4ccccc4[nH]c3c3ccc4ccccc4c23)C1=O | 61.7% | 40.3% | 57.2% | 34.5% | 58.8% | 82.6% | – |
